# Records with an inconclusive call do not appear. Entries that show only a call come without a potency. Activity calls are given as the source filed them. Calls follow the shape of the dose curve; as a rule, active = well fitted activation curve with a large enough effect; inconclusive = small, poorly fitted or top-dose-only effect; inactive = flat fitted curve, though single readings scatter.
# Assay: Primary redox qHTS assay for identification of artifact compounds. (AID 1845223)
# Conditions: Amplex Red/HRP redox cycling with DTT, fluorescence; series mostly up to 53.8 µM
# Method in brief: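 Redox-cycling detection via DTT (250 uM final) oxidation coupled to Amplex Red (25 uM)/HRP (250 mU/mL) in HBSS. 15 min preincubation plus 30 min after DTT, room temperature. Ex/Em 525/598 nm; 4-parameter Hill fit against DMSO and 10 uM DA3003.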
Structure (SMILES),Potency,redox activity (% of DA3003)
CCCC(N[C@@H](C)C(=O)N1[C@H](C(=O)O)C[C@@H]2CCCC[C@@H]21)C(=O)OCC (stereo partly specified),inactive,–
O=C(O)CCc1cccc(O[C@@H]2O[C@H](CO)[C@@H](O)[C@H](O)[C@H]2O)c1O,inactive,–
CCOC(=O)c1ccnc(CNCC(=O)N(CC)CCN(C)C)c1,inactive,–
CC(=O)O[C@@H]1[C@H](O[C@@H]2OC[C@](O)(CO)[C@H]2O)[C@@H](O[C@@H]2O[C@@H](C)[C@H](O)[C@@H](O)[C@H]2O)[C@H](OC(=O)[C@]23CCC(C)(C)C[C@H]2C2=CCC4[C@@]5(C)C[C@H](O)[C@H](O[C@@H]6O[C@H](C(=O)O)[C@@H](O)[C@H](O)[C@H]6O)[C@@](C)(C(=O)O)C5CC[C@@]4(C)[C@]2(C)CC3)O[C@@H]1C (stereo partly specified),–,2.26% [at 11.5 µM] (inactive)
CC1(C)OC(=O)C(OCC2CC2)=C1c1ccc(S(C)(=O)=O)cc1,inactive,–
CC(=O)O[C@H]1CC[C@@]2(CI)C(=CC[C@@H]3[C@@H]2CC[C@]2(C)[C@@H]([C@H](C)CCCC(C)C)CC[C@@H]32)C1,–,-3.63% [at 11.5 µM] (inactive)
c1ccc(Cc2ncc3c(n2)CCNCC3)cc1,inactive,–
CC[C@H](/C=C/[C@@H](C)[C@H]1CC[C@H]2[C@@H]3CC=C4C[C@@H](O)CC[C@]4(C)[C@H]3CC[C@]12C)C(C)C,–,-0.124% [at 6.41 µM] (inactive)
O=C(/C=C/c1ccc(O)cc1)OCC1=C[C@@H](O)[C@@H]2C=CO[C@@H](O[C@@H]3O[C@H](CO)[C@@H](O)[C@H](O)[C@H]3O)[C@H]12,inactive,–
C=CC(C)(O)CC/C=C(\C)C(=O)OCC1OC(OC2CCC3(C)C(CCC4(C)C3CC=C3C5CC(C)(C)C(O)CC5(C(=O)O)CCC34C)C2(C)C)C(O)C(OC2OC(CO)C(O)C(OC3OC(CO)C(O)C(OC4OC(COC5OC(CO)C(O)C(O)C5O)C(O)C(O)C4O)C3O)C2O)C1O (stereo unspecified),–,18.5% [at 11.5 µM] (inactive)
CC1=C(CC(=O)O)c2cc(F)ccc2C1=Cc1ccc(S(C)(=O)=O)cc1,inactive,–
CC1(C)CC[C@]2(C(=O)O[C@@H]3O[C@H](CO)[C@@H](O)[C@H](O)[C@H]3O)CC[C@]3(C)C(=CCC4[C@@]5(C)C[C@@H](O)[C@H](O)C(CO)(CO)C5CC[C@]43C)C2[C@@H]1O (stereo partly specified),inactive,–
NS(=O)(=O)NCCNc1nonc1C(=Nc1ccc(F)c(Br)c1)NO,inactive,–
COc1cc(CCc2ccccc2)c(C(=O)O)c2c1CC(C(C)(C)O)O2 (stereo unspecified),inactive,–
C[C@@H]1CC[C@]2(C)C3(C)CC[C@@]2(OC3=O)[C@@]12C[C@H](c1ccoc1)OC2=O,inactive,–
COC(=O)CC[C@@H](C)[C@H]1CC[C@H]2[C@@H]3CC(=O)[C@H]4C[C@H](OC(C)=O)CC[C@]4(C)[C@H]3CC[C@]12C,inactive,–
C[C@@H]1O[C@@H](O[C@H]2[C@H](OC(=O)C34CCC5(C)C(=CCC6C7(C)CC(O)C(O[C@@H]8O[C@H](C(=O)O)[C@@H](O)[C@H](O)[C@H]8O)C(C)(C(=O)O)C7CCC65C)C3CC(C)(C)CC4O)O[C@H](C)[C@@H](O)[C@@H]2O)[C@H](O)[C@@H](O[C@@H]2OC[C@](O)(CO)[C@H]2O[C@@H]2O[C@H](CO)[C@@H](O)[C@H](O)[C@H]2O)[C@H]1O (stereo partly specified),–,3.71% [at 11.5 µM] (inactive)
CC1(O)CCC2C(C(=O)O)=COC(OC3OC(CO)C(O)C(O)C3OC(=O)/C=C/c3ccc(O)cc3)C21 (stereo unspecified),inactive,–
C[C@@H]1O[C@@H](OC[C@H]2O[C@@H](OCCc3ccccc3)[C@H](O)[C@@H](O)[C@@H]2O)[C@H](O)[C@H](O)[C@H]1O,inactive,–
C[C@@H]1CCC2C(C)(C)[C@H](O)CC[C@]2(C)[C@@]12Cc1c(O)cc3c(c1O2)CN(CCO)C3=O (stereo partly specified),inactive,–
O=C(C1CC1)N1CC[C@@H](Cc2n[nH]c(=O)n2-c2ccc(-c3ccc4occc4c3)cc2)C1,inactive,–
C=C1CC[C@H]2[C@@](C)(CCC[C@@]2(C)C(=O)O)[C@@H]1CCC(C)CCO (stereo partly specified),inactive,–
COc1ccc(C(O[C@@H]2O[C@H](CO)[C@@H](O)[C@H](O)[C@H]2O)C(CO)Oc2ccc(/C=C/CO)cc2OC)cc1O (stereo partly specified),inactive,–
C[C@@H]1C[C@H](O)/C=C/[C@H](O)[C@@H](O)CC(=O)O1,inactive,–
C=C(C)C1CC2(CO)C(=CC1=O)CCC(O)C2C (stereo unspecified),inactive,–
C[C@@H]1O[C@@H](O[C@@H]2[C@@H](O)[C@H](O[C@@H]3[C@@H](O)[C@@H](O)[C@H](O[C@H]4[C@H](OC(=O)[C@]56CCC(C)(C)C[C@H]5C5=CCC7[C@@]8(C)C[C@H](O)[C@H](O[C@@H]9O[C@@H](C)[C@H](O)[C@@H](O)[C@H]9O)[C@@](C)(CO)C8CC[C@@]7(C)[C@]5(C)C[C@H]6O)O[C@H](C)[C@H](O)[C@@H]4O)O[C@H]3C)OC[C@H]2O)[C@H](O)[C@H](O)[C@H]1O (stereo partly specified),–,10.9% [at 11.5 µM] (inactive)

# Source: PubChem BioAssay (NCATS)
